The campaign covered roughly 5,500 compounds. About 2,000 (36%) were called active. Inconclusive results (about 18%) are left out. Some of the results follow. A number with no mark means an inactive call. Rule as the data show it: active = normalized growth mostly below about 0.91 (no sharp cut-off); inconclusive = no clear call, values can overlap the other calls; inactive = mostly above about 0.92. Where a SMILES comes first, the peptide text is derived from it. [ ]: non-standard residue; d: D form. Orn = NCCC[CH](N)C(=O)O

The nature of the assay: chemical genetic growth profiling, strain panel (AID 1159580).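 Also: tested at 20 µM; growth read once vehicle control cultures reached saturation at 30 °C; 1 = growth at the plate median or of vehicle wells.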 Conditions: S. cerevisiae deletion strains, growth OD.

On to `CC(C)[C@@H]1NC(=O)[C@H](CCCCN)NC(=O)[C@@H](Cc2c[nH]c3ccccc23)NC(=O)[C@H](Cc2ccc(O)cc2)NC(=O)[C@H](C)N(C)C(=O)[C@H](Cc2ccccc2)NC1=O`, for which the normalized growth is 0.981 (locus YAL040C, strain CLN3, stronger effect = lower value); 0.988 (locus YCL061C, strain MRC1 (second series), stronger effect = lower value); 0.995 (locus YDR363W, strain ESC2, stronger effect = lower value); 1.01 (locus YER002W, strain NOP16, stronger effect = lower value); 0.994 (locus YMR263W, strain SAP30, stronger effect = lower value); 0.879 (active) (locus YMR307W, strain GAS1, stronger effect = lower value). Besides, the normalized growth (locus YNL175C, strain NOP13, stronger effect = lower value) was 0.988; the normalized growth (locus YNL197C, strain WHI3, stronger effect = lower value) is 0.988; the normalized growth (locus YNL224C, strain SQS1, stronger effect = lower value) is 1; the normalized growth (locus YNL322C, strain KRE1, stronger effect = lower value) was 0.984; the normalized growth (locus YOR083W, strain WHI5 (second series), stronger effect = lower value) is 0.989.

With `CC(C)CC1NC(=O)C(CCCN)NC(=O)C(C(C)C)NC(=O)C(Cc2ccc(O)cc2)NC(=O)C(CCC(=O)O)NC(=O)C(CC(=O)O)NC(=O)C(Cc2ccccc2)NC(=O)C(Cc2ccccc2)NC(=O)C2CCCN2C(=O)C(Cc2ccccc2)NC1=O` (configuration not stated) (cyclo(DEYV[Orn]LFPFF); configuration not given here), the normalized growth (locus YOL012C, strain htz1) is 0.202.

The values are drawn from PubChem BioAssay AID1159580 (chemical genetic matrix, 2015).
